Assay in all cases: DAPPL (digital affinity profiling via proximity ligation, sequencing); 10 mM Tris-HCl pH 7.5, 50 mM NaCl, 1 mM DTT, 4% glycerol, room temperature, 30 min; GST-TFs on glutathione beads, 16-mer random dsDNA library, 0.1% formaldehyde crosslink after washing; high values mean tight binding
Experiment [1] addresses T1, FLI1 (Homo sapiens, UniProt Q01543 1-452).
T1 sequence: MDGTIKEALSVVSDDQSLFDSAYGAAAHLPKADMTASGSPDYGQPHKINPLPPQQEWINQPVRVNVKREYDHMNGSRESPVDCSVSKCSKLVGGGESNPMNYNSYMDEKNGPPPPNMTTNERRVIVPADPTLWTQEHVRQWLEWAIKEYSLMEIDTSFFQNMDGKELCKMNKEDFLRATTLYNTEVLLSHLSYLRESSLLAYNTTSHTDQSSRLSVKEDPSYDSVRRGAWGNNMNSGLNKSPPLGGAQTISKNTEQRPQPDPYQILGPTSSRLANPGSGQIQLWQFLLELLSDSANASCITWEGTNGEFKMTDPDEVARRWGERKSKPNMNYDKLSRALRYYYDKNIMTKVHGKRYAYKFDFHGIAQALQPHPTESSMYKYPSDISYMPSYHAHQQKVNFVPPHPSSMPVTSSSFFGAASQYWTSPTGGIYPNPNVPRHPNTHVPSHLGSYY
The conditions noted are these: protein: recombinant; tags: N-terminal GST; dsDNA, one strand shown. In short, it runs like this:
(§1)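 Sequencing on an Illumina NextSeq500 followed washing, crosslinking with 0.1% formaldehyde, proximity ligation (BsaI/T4 ligase, 1 h, 37 °C) and PCR amplification of pools that had been incubated for 30 min at room temperature with 200 nmole of a random double-stranded 16-mer DNA library in Tris/NaCl/DTT/glycerol buffer. Each pool held DNA-barcoded human transcription factors, expressed in yeast as GST fusions and captured on glutathione beads, plus a tag-only sample. Binding signal is a hexamer's read frequency for a factor divided by its frequency in the tag-only sample.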

In experiment [2] the target is T2, ELK1 (Homo sapiens, UniProt P19419 1-428).
T2 sequence: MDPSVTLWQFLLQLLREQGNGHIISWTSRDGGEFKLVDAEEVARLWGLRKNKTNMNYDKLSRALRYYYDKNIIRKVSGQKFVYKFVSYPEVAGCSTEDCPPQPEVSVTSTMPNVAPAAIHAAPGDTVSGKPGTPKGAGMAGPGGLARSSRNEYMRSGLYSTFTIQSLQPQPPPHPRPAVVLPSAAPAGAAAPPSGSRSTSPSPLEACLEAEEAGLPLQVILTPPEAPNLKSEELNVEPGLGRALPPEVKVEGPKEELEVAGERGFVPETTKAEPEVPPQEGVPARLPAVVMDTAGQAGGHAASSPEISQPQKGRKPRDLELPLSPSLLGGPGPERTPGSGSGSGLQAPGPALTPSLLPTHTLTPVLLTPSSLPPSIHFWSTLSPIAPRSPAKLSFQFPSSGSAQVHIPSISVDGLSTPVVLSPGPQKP
The conditions noted are these: protein: recombinant; tags: N-terminal GST; dsDNA, one strand shown. In short, it runs like this: as §1

Experiment [3] addresses T3, GABPA (Homo sapiens, UniProt Q06546 1-454).
T3 sequence: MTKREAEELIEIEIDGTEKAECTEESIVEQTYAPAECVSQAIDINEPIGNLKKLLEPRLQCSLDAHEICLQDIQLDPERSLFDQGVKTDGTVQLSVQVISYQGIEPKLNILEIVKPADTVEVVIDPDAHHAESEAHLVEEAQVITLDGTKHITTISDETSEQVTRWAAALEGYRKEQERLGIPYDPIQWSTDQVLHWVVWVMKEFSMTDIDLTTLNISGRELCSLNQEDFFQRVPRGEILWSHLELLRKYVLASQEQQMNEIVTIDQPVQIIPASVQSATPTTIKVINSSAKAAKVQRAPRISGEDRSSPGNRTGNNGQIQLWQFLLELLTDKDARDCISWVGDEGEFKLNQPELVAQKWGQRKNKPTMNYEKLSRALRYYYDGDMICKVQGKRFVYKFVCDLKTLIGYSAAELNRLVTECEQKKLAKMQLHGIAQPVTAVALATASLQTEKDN
Conditions: protein: recombinant; tags: N-terminal GST; dsDNA, one strand shown. In short, it runs like this:
as §1

The target in experiment [4] is T4, ERG (Homo sapiens, UniProt P11308 1-479).
T4 sequence: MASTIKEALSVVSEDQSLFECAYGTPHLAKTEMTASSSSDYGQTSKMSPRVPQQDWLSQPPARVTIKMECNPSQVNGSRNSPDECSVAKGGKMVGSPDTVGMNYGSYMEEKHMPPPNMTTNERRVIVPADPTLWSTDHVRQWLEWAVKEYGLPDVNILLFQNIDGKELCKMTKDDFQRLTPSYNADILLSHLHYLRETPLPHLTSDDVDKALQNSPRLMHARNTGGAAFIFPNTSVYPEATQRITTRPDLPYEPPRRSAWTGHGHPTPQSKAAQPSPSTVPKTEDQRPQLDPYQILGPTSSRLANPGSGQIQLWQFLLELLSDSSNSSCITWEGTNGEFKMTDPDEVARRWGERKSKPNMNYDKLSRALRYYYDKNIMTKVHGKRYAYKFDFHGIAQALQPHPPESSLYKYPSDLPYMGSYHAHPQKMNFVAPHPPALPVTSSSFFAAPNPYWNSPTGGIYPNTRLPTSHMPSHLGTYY
Conditions: protein: recombinant; tags: N-terminal GST; dsDNA, one strand shown. In short, it runs like this: as §1

Experiment [5] deals with ELF1 (Homo sapiens, UniProt P32519 1-619). Conditions: protein: recombinant; tags: N-terminal GST; dsDNA, one strand shown. Put shortly:
as §1

In experiment [6] the target is T5, EHF (Homo sapiens, UniProt Q9NZC4 1-300).
T5 sequence: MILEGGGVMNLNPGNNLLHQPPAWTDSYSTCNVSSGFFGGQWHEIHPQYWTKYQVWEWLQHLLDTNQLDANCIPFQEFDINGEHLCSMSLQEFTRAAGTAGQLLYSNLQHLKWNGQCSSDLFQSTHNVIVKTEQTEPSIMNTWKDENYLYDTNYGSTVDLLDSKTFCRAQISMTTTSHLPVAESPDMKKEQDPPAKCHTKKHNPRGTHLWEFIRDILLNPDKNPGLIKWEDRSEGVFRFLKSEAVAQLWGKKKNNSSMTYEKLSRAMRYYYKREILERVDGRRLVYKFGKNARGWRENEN
The conditions noted are these: protein: recombinant; tags: N-terminal GST; dsDNA, one strand shown. In short, it runs like this:
as §1

In experiment [7] the target is SPI1 (Homo sapiens, UniProt P17947 1-270). The conditions noted are these: protein: recombinant; tags: N-terminal GST; dsDNA, one strand shown. In short, it runs like this:
as §1

In experiment [8] the target is SPIB (Homo sapiens, UniProt Q01892 1-262). The conditions noted are these: protein: recombinant; tags: N-terminal GST; dsDNA, one strand shown. In short, it runs like this: as §1
SPIB, sequence (Q01892 whole entry): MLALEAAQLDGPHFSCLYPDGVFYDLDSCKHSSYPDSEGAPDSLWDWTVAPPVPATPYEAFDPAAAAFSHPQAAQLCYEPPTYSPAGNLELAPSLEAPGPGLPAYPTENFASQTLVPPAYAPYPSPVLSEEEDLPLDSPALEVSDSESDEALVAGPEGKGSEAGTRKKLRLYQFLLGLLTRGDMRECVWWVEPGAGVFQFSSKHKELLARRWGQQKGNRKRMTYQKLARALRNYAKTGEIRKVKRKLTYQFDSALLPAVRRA
The target in experiment [9] is T6, ELK3 (Homo sapiens, UniProt P41970 1-407).
T6 sequence: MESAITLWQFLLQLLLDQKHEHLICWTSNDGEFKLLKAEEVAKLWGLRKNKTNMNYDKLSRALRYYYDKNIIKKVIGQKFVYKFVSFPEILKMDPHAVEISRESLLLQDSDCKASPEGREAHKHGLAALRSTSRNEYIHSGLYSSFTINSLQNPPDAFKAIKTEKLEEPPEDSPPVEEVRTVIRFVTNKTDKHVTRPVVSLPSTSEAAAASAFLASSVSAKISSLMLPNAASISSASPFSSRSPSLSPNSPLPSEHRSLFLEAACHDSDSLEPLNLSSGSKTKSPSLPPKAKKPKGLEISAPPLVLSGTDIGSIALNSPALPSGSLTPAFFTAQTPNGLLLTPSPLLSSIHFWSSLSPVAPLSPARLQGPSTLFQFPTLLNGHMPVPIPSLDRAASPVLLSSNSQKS
Conditions: protein: recombinant; tags: N-terminal GST; dsDNA, one strand shown. In short, it runs like this: as §1

Experiment [10] addresses T7, FEV (Homo sapiens, UniProt Q99581 1-238).
T7 sequence: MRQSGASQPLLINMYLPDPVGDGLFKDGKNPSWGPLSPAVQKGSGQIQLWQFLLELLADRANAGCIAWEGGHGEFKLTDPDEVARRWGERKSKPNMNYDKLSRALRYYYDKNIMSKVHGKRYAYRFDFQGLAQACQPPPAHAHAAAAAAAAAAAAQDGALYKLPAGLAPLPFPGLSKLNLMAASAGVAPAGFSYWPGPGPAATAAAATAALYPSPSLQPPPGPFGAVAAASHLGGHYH
Conditions: protein: recombinant; tags: N-terminal GST; dsDNA, one strand shown. In short, it runs like this:
as §1

The target in experiment [11] is ETV5 (Homo sapiens, UniProt P41161 1-510). Conditions: protein: recombinant; tags: N-terminal GST; dsDNA, one strand shown. Put shortly:
as §1

Experiment [12] has as its target HSF1 (Homo sapiens, UniProt Q00613 1-529). Conditions: protein: recombinant; tags: N-terminal GST; chain copies: 3; dsDNA, one strand shown. Put shortly:
as §1

Experiment [13] concerns the target T8, SPIC (Homo sapiens, UniProt Q8N5J4 1-248).
T8 sequence: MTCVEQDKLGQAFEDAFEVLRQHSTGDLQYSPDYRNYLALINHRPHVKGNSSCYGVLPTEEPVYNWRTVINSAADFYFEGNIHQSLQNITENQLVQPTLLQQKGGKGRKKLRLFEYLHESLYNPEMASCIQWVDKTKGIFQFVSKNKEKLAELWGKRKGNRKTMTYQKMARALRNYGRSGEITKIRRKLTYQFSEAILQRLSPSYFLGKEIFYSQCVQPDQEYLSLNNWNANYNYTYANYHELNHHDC
The conditions noted are these: protein: recombinant; tags: N-terminal GST; dsDNA, one strand shown. Put shortly: as §1

Experiment [14] deals with ELF4 (Homo sapiens, UniProt Q99607 1-663). Conditions: protein: recombinant; tags: N-terminal GST; dsDNA, one strand shown. In short, it runs like this:
as §1

The target in experiment [15] is T9, ELK4 (Homo sapiens, UniProt P28324-2 1-405).
T9 sequence: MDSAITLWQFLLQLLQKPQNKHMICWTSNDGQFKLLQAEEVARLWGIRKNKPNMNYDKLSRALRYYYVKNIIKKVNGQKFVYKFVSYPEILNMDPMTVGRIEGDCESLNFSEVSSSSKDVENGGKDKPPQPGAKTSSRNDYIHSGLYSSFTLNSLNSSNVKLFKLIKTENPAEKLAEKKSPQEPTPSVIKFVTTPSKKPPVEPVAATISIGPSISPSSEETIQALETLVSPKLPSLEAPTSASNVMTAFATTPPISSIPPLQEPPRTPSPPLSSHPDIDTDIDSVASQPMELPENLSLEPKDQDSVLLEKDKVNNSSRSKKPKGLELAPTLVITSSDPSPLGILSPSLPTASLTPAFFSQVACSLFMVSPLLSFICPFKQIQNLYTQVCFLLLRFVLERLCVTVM
The conditions noted are these: protein: recombinant; tags: N-terminal GST; dsDNA, one strand shown. In short, it runs like this: as §1

Experiment [16] addresses T10, ETV2 (Homo sapiens, UniProt O00321 1-342).
T10 sequence: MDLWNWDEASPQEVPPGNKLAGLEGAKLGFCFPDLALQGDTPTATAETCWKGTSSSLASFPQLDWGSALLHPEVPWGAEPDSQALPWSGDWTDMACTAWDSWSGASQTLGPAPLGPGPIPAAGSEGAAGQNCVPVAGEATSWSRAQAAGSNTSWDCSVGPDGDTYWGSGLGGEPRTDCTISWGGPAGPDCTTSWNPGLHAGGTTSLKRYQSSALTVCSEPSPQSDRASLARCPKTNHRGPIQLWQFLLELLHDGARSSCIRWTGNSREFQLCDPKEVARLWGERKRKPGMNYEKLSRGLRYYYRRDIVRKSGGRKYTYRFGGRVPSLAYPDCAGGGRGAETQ
Conditions: protein: recombinant; tags: N-terminal GST; dsDNA, one strand shown. Put shortly:
as §1

For experiment [17], the target named is T11, ELF3 (Homo sapiens, UniProt P78545 1-371).
T11 sequence: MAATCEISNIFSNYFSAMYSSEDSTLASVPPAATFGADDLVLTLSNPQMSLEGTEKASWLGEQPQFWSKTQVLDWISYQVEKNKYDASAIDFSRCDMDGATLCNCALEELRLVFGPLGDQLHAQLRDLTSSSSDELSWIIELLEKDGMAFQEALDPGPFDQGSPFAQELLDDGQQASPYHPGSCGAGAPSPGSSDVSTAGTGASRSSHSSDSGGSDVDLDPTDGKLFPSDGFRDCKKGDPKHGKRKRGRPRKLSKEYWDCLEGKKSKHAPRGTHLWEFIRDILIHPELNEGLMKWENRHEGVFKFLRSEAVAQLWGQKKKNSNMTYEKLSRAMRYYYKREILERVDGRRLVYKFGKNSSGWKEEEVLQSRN
Conditions: protein: recombinant; tags: N-terminal GST; dsDNA, one strand shown. In short, it runs like this:
as §1

Experiment [18] has as its target ETV1 (Homo sapiens, UniProt P50549 1-477). Conditions: protein: recombinant; tags: N-terminal GST; dsDNA, one strand shown. In short, it runs like this: as §1

ELF1, sequence (P32519 whole entry): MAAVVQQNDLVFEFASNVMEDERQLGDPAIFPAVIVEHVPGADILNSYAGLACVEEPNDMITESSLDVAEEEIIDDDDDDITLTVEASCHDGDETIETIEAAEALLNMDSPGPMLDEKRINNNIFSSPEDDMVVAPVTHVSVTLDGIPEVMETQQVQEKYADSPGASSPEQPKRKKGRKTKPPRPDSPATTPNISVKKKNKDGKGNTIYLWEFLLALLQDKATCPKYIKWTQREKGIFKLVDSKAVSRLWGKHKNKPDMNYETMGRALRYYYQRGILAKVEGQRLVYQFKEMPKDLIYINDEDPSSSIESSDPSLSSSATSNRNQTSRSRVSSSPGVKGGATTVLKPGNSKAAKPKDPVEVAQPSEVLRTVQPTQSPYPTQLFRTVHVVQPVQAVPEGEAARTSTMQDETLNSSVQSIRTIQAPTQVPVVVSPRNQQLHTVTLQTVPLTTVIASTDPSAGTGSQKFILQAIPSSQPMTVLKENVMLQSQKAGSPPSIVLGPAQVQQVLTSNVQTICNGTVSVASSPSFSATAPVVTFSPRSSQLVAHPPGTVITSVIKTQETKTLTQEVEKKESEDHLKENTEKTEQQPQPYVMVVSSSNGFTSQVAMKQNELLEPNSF
ETV1, sequence (P50549 whole entry): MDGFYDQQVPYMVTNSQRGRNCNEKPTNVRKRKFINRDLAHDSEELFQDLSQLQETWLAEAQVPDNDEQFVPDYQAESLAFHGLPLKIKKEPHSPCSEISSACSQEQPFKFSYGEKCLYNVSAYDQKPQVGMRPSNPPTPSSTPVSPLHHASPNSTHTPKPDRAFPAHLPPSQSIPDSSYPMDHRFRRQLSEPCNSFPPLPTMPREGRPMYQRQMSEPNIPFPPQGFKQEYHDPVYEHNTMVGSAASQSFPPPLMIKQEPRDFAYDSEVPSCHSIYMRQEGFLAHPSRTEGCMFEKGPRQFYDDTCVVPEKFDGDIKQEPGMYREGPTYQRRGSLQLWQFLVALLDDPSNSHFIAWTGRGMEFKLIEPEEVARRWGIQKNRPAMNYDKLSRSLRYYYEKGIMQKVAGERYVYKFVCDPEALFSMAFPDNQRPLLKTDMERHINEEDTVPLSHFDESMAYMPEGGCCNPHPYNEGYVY
ETV5, sequence (P41161 whole entry): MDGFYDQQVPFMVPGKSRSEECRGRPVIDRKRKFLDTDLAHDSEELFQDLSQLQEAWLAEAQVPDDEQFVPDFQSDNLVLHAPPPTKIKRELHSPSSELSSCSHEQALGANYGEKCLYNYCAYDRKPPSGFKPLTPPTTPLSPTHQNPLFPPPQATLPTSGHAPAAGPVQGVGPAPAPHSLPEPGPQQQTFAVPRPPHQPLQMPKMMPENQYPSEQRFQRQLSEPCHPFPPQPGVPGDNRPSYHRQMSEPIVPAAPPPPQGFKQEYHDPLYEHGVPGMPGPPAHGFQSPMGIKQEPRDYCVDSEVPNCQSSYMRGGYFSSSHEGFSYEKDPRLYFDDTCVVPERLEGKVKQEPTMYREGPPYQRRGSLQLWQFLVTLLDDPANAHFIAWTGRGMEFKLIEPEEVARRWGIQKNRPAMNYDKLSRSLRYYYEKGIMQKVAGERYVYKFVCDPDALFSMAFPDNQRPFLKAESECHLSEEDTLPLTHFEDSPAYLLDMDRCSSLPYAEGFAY
ELF4, sequence (Q99607 whole entry): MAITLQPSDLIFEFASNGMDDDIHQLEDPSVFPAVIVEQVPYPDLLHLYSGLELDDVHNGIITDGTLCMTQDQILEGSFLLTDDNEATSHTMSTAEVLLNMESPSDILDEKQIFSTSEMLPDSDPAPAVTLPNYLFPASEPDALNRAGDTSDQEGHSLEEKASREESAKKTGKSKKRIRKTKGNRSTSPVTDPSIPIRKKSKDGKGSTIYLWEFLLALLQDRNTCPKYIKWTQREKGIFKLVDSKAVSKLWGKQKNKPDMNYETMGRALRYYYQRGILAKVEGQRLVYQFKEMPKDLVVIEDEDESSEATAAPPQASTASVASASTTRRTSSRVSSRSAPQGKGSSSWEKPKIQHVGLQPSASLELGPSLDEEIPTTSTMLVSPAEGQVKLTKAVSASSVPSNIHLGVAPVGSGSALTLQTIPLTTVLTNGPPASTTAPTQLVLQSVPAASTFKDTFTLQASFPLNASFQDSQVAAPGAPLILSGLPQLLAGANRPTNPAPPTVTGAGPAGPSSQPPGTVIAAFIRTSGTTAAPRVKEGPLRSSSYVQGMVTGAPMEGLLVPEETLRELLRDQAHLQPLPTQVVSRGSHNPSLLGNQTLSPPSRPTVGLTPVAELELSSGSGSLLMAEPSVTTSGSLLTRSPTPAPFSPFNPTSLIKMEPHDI
HSF1, sequence (Q00613 whole entry): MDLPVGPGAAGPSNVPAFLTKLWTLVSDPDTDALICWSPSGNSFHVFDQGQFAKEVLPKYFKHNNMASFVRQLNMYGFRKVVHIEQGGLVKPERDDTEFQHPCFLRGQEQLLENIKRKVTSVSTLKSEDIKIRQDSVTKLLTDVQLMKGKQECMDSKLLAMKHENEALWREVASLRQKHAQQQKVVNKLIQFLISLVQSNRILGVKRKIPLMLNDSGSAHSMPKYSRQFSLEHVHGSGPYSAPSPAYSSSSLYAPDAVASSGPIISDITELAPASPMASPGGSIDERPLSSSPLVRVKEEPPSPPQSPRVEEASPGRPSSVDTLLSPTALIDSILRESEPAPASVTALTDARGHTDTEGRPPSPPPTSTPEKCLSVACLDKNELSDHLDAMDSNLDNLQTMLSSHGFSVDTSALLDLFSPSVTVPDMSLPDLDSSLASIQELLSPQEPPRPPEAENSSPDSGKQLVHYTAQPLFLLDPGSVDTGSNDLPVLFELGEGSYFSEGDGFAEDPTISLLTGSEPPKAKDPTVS

In the case of AACATG, the binding signal is 1.24 fold enrichment (6-mer frequency, TF over GST control) in [1]; 1.21 fold enrichment (6-mer frequency, TF over GST control) in [2]; 1.15 fold enrichment (6-mer frequency, TF over GST control) in [3]; 1.16 fold enrichment (6-mer frequency, TF over GST control) in experiment [4]; 1.22 fold enrichment (6-mer frequency, TF over GST control) in experiment [5]; 1.05 fold enrichment (6-mer frequency, TF over GST control) in experiment [6]. The binding signal in experiment [7] was 1.15 fold enrichment (6-mer frequency, TF over GST control); in experiment [8], 1.16 fold enrichment (6-mer frequency, TF over GST control); in experiment [9], 1.19 fold enrichment (6-mer frequency, TF over GST control); in experiment [10] it was 1.1 fold enrichment (6-mer frequency, TF over GST control); in [11] it was 1.23 fold enrichment (6-mer frequency, TF over GST control); in experiment [12], 1.1 fold enrichment (6-mer frequency, TF over GST control). Also, the binding signal in experiment [13] was 1.28 fold enrichment (6-mer frequency, TF over GST control); in [14], 1.23 fold enrichment (6-mer frequency, TF over GST control); in experiment [15] it was 1.25 fold enrichment (6-mer frequency, TF over GST control); in [16], 1.19 fold enrichment (6-mer frequency, TF over GST control); in [17] it was 1.26 fold enrichment (6-mer frequency, TF over GST control); in [18], 1.13 fold enrichment (6-mer frequency, TF over GST control).

Values taken from paper PMC7862700, “An all-to-all approach to the identification of sequence-specific readers for epigenetic DNA modifications on cytosine”.
